Assay outcomes as filed in PubChem.
This is a sample that favours compounds with a hit; in the whole collection about 28% have one here.
CYP2C19 inh – inhibitors of human CYP2C19. P33261. CYP2C19 Supersomes, luciferin-H EGE luminescence, 30 min. inhibition, % at 5 µM. hit rate 21% among 96,000;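 active = CYP2C19 inhibition above a set limit at 5 µM in the primary screen, cut at about 50% in these data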
CYP2C19 act – activators of human cytochrome P450 2C19; P33261; 96,000 tested, under 10 active; recombinant CYP2C19, luciferin-H EGE luminescence; hits give high values; 0 = fully inhibited enzyme, 1 = untreated enzyme; AID 1025; activation factor at 5 µM;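 active = activation factor of at least 2 at 5 µM in the primary screen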
CYP2C9 inhib – blocks human cytochrome P450 2C9. CYP2C9 Supersomes, luciferin-H conversion, luminescence. inhibition, % at 5 µM. P11712. hit rate 20% among 96,000;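 active = blocking of liver enzyme CYP2C9 beyond about 50% at 5 µM, limit read from the data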
Target sequence (P11712 whole entry, looked up): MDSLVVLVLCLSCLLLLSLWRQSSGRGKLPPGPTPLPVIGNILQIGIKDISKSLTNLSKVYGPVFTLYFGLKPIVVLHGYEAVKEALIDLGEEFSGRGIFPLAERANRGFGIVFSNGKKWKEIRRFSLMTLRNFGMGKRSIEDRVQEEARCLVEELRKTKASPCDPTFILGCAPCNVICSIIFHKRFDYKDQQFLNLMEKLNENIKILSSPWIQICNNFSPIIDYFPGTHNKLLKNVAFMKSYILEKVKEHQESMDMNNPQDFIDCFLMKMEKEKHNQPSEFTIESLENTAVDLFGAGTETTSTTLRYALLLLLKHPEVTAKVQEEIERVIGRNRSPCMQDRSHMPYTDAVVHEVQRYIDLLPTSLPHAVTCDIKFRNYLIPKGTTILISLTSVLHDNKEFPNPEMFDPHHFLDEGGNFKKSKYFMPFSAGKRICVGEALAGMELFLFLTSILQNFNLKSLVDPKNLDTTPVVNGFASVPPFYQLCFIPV
PTK2B oligo ant – Pyk2 (human) oligomerization antagonism | Q14289 | Q293 cells, Pyk2 FERM NanoBiT luminescence; hits give low values | z-score (the deposit names both 25 µM and 10 µM) | hit rate 0.83% among 99,000;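 active = Z-score of -3 or lower, scaled per plate to the spread of control and sample wells; inactive = z-score above -3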;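 note: negative z-score means lost luminescence so less FERM oligomerization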
CYP2C9 activ – increases human cytochrome P450 2C9 activity. hit rate 1.4% among 96,000. activation factor at 5 µM. AID 1024. recombinant CYP2C9, luciferin-H conversion, luminescence; hits give high values; factor 1 = untreated enzyme, 0 = blocked;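 active = activation factor of 2 or more for CYP2C9 at a 5 µM dose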
Of the large screens only hits and unclear results are named; the others gave an inactive call.

Cn1c2c(c(=O)n(C)c1=O)CN(CCN1CCNCC1)CN2	none
CCn1c(SCc2ccc(Cl)cc2Cl)nc2nc3c(cc2c1=O)CCCC3	none
CC(=O)c1cccc(NC(=O)CN(C2CCCCC2)S(C)(=O)=O)c1	none
COc1cc(OC)c(NC(=O)CCc2ccccc2)cc1Cl	CYP2C19 inh 84
O=C(CSc1c[nH]c2ccccc12)N1CCOCC1	CYP2C19 inh 84
O=C1OCCC1N1C(=O)c2ccccc2S1(=O)=O (stereo unspecified)	none
CCn1c(CSCc2ccc(F)cc2)nnc1SCC(=O)NCc1ccccc1	none
O=C(NCc1ccco1)C12CN(Cc3ccccc3)CC1C(c1cccc([N+](=O)[O-])c1)=NO2 (stereo unspecified)	none (no result: PTK2B oligo ant)
CCOC(=O)CSc1cccc2cccnc12	none (no result: CYP2C19 inh, CYP2C19 act, CYP2C9 inhib, CYP2C9 activ)
CCn1c(SCC(=O)NNC(=O)c2ccccc2)nnc1-c1ccncc1	none
Cc1noc(C)c1S(=O)(=O)N1CCCC(C(=O)NCc2ccccn2)C1 (stereo unspecified)	none
Cc1cc(N2C(=O)NC(=O)CC2C)c(C)cc1C(C)C (stereo unspecified)	none (no result: CYP2C19 inh, CYP2C19 act, CYP2C9 inhib, CYP2C9 activ)
CCOC(=O)c1c(C)n(C)c2c(C)cc(O)c(OC(=O)CC)c12	none
Cc1ccc(N(C)S(=O)(=O)c2cccc(C(=O)NC3=NCCS3)c2)cc1	CYP2C9 inhib 69
COc1ccc(-c2cc(-c3ccccc3)nc(SCC(=O)Nc3ncc(C)s3)c2C#N)cc1	none (no result: CYP2C19 inh, CYP2C19 act, CYP2C9 inhib, CYP2C9 activ)
Cc1[nH]c2ccccc2c1CN1CCc2ccccc2C1	none
CS(=O)(=O)N1CCN(C(=O)CCC2CCCC2)CC1	none
CC(=O)N1N=C(c2cccc([N+](=O)[O-])c2)OC1c1ccccc1Cl (stereo unspecified)	CYP2C19 inh 62.5, CYP2C9 inhib 85.5
CCC(C)c1ccc(NC(=S)NCc2cccs2)cc1 (stereo unspecified)	CYP2C19 inh 58
O=C(CCCn1c(=S)[nH]c2cc3c(cc2c1=O)OCO3)N1CCc2ccccc2C1	CYP2C9 inhib 57
O=C(NC1CCCCCC1)C1c2ccccc2C(=O)N1Cc1cccnc1 (stereo unspecified)	CYP2C19 inh 52.2
Cc1cc(NC(=O)CSc2nc3ccc(Cl)cc3[nH]2)no1	CYP2C9 inhib 62
COc1ccc(C(=O)c2ccc(CC#N)s2)cc1	CYP2C19 inh 56.2
CCOc1cccc2cc(C(=O)N3CCN(C/C=C/c4ccccc4)CC3)c(=O)oc12	none (no result: CYP2C19 inh, CYP2C19 act, CYP2C9 inhib, CYP2C9 activ)
CCCCCCCCCOC(=O)C[n+]1csc(CCO)c1C	CYP2C19 inh 76
CN1CCN(S(=O)(=O)c2ccc(NC(=O)C(C)(C)C)cc2)CC1	none
COC(=O)c1cccc(NC(=O)CSc2nc(=O)cc(N)n2-c2ccccc2)c1	none
OC(CNc1ccccc1)COc1ccc(OCC(O)CNc2ccccc2)cc1 (stereo unspecified)	CYP2C9 inhib 67
O=C(c1ccc(Br)o1)N1CCN(c2ccccn2)CC1	CYP2C19 inh 90, CYP2C9 inhib 77
Cc1nnc(-c2cccc(Br)c2)c2cn(-c3ccccc3Cl)nc12	CYP2C19 inh 60, CYP2C9 inhib 66
CCOC(=O)CCCn1ncn2c(cc3occc32)c1=O	none
O=C(CSc1nnc(-c2cccs2)o1)OC1CCCCC1	none
N#C/C(=C\c1cn[nH]c1-c1ccc(Cl)cc1)C(=O)NCc1ccccc1	CYP2C19 inh 88.1, CYP2C9 inhib 87.5
COc1ccc2c(c1)nc(SCC(=O)c1ccc(Br)s1)n2C	CYP2C19 inh 72, CYP2C9 inhib 51
C=CCn1c(SCC(=O)Nc2c(C)n(C)n(-c3ccccc3)c2=O)nc2scc(-c3ccccc3)c2c1=O	CYP2C9 inhib 83
O=C(C1CCCN(S(=O)(=O)c2cccc3cccnc23)C1)N1CCc2ccccc21 (stereo unspecified)	none (no result: PTK2B oligo ant)
CCC(C)(CC(=O)N(C)CCC#N)c1ccccc1 (stereo unspecified)	none
O=C(Nc1nc2c(c(=O)[nH]1)CCCC2)C1CC1	none
COc1ccc(C2C(C#N)=C(N)OC3=C2C(=O)CC(C)(C)C3)c([N+](=O)[O-])c1OC (stereo unspecified)	CYP2C9 inhib 71
COc1ccc(-c2noc(C3CCCN(S(=O)(=O)c4cccc(Cl)c4)C3)n2)cc1OC (stereo unspecified)	CYP2C19 inh 94.3, CYP2C9 inhib 86.8
C=C(C)CSc1nc2nc(C)c(Br)cc2[nH]1	CYP2C19 inh 55.3
O=C1c2ccccc2CC1(Cc1ccccc1)Cc1ccccc1	none (no result: CYP2C19 inh, CYP2C19 act, CYP2C9 inhib, CYP2C9 activ)
O=C(Cn1nnc(-c2ccccc2F)n1)Nc1ccc2c(c1)OCO2	none
COc1ccc(CC(C)N2CCN(c3ccccc3)CC2)cc1OC (stereo unspecified)	none
CCOC(=O)c1[nH]c2ccc(F)cc2c1NC(=O)C1=COCCO1	none
CC(NCc1ccccc1)C1COc2ccccc2O1 (stereo unspecified)	CYP2C19 inh 51.9
Cc1ccc(-c2nn(Cc3ccccc3)cc2/C=C/C(=O)O)cc1C	CYP2C19 inh 76
